Rows were chosen to be rich in hits. Some 5% of all compounds tested hit in one or more screens of this group.
Vaccinia mCherry = vaccinia inhibition (mCherry reporter) | Vaccinia virus mCherry reporter infection, fluorescence | Potency, µM (top dose mostly 36.5 µM), without a hit: top-dose activity change, negative = inhibition, hits mostly inhibitors | hit rate 0.63% among 310,000 | AID 720579; calls by dose curve; tested in A549 cells; further: potency means the concentration at half of the fitted maximal effect; nearly all actives have a fitted effect of over 35% in size
HCMV inh = inhibitors of human cytomegalovirus. HFF cells, HCMV-luciferase reporter, 72 h; hits give low values. activity change, negative = inhibition, % at 57.5 µM. hit rate 4.5% among 410,000; in the data active means activity change below about -60%; inconclusive means no clear call, values can overlap the other calls; inactive means above about -39%
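Steps: HFFs plated, 16 h 37C; compounds added; HCMV-luciferase added to MOI 1 PFU/cell; 72 h 37C; OneGlo reagent, 5 min room temperature; luminescence read, normalized to controls.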
VACV Venus inh = vaccinia inhibition (Venus reporter); hit rate 0.46% among 330,000; Vaccinia virus Venus reporter expression, fluorescence; Potency, µM (titrated, usually from 36.5 µM), inactives show at the top dose activity change, negative = inhibition, hits mostly inhibitors; calls by dose curve; tested in A549 cells; further: potency means the concentration at half of the fitted maximal effect; nearly all actives have a fitted effect of over 30% in size
TbPYK inhibitor = T. brucei pyruvate kinase inhibition; hit rate 0.12% among 410,000; Potency, µM (series often up to 76.8 µM), without a hit: at the top dose activity, negative = inhibition, most hits filed as inhibitors; Q57TT1; TbPYK enzyme, Kinase-Glo Plus ATP luminescence, 45 min; further: potency means the concentration at half of the fitted maximal effect; nearly all actives have a fitted effect of over 50% in size
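Readout: single end-point luminescence (Kinase-Glo Plus, 10 min). Reaction conditions were TbPYK/substrate plus 130 uM ADP, 45 min at RT, pH 7.2 TEA buffer. No-enzyme wells served as controls, and data were normalized before concentration-response fitting.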
LmPK inh = blocks Leishmania mexicana pyruvate kinase activity | Q27686 | Potency, µM (doses to about 57.5 µM), for the others: at the highest dose activity change, negative = inhibition, usual class: inhibitors | hit rate 0.37% among 290,000 | purified LmPK, Kinase-Glo ATP luminescence, 1 h | AID 1721; further: potency means the concentration at half of the fitted maximal effect
Target sequence (Q27686 whole entry, looked up): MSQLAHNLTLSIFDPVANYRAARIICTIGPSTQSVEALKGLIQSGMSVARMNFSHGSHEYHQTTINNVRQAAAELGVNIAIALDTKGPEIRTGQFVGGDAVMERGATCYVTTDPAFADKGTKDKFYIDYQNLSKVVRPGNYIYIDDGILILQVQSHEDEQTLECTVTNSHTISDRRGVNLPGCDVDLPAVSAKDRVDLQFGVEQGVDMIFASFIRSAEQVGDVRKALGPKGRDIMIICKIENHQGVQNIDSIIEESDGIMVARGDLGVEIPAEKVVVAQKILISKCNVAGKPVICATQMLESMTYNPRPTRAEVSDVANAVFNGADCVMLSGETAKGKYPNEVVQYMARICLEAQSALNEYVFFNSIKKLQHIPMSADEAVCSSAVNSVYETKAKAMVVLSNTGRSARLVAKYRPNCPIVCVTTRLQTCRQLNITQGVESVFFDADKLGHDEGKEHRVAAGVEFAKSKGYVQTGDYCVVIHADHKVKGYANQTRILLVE
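Screened at intermediate enzyme activity to detect both inhibitors and activators: LmPK at 0.1 nM, with a 0.5 nM enzyme column as activation reference. PEP 0.5 mM, ADP 0.1 mM; ATP detected by luminescence after 1 h.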
Starred values were filed as active, the others as inactive; i = inactive; u = inconclusive; x = no result shown; ! = not active in a repeat; [ ] = remark or other dose. Unless noted, the call rests on the fitted dose curve; in most records, active means well fitted curve in the direction sought with a large enough effect; inconclusive means small, poorly fitted or top-dose-only effect, or another doubt; inactive means no such curve, though single readings can be large; an effect the other way counts as inactive or inconclusive. On the % scale 0 is the no-effect control and ±100 the full control effect.

SMILES	Vaccinia mCherry	HCMV inh	VACV Venus inh	TbPYK inhibitor	LmPK inh
Cc1ccc(S(=O)(=O)CCc2nnc(NC(=O)c3ccccn3)s2)cc1	x	x	5%	3%	-1%
Cc1cccc(C)c1NC(=O)C(CCc1ccccc1)N1CCN(C)CC1 (stereo unspecified)	-3%	u	-17%	x	x
Cc1cc(Nc2cccc(O)c2)c2ccccc2n1	x	x	x	x	1%
Cc1cc(Br)ccc1SCC(=O)OCC(O)=C(C#N)c1nc2ccccc2[nH]1	3%	-9	8%	-2%	x
CCN(CC)c1nc(NNC(=O)c2ccccc2)nc(N(CC)CC)n1	-2%	-70*	-7%	2%	x
COc1ccccc1Nc1ccncc1[N+](=O)[O-]	x	-64*	x	1%	7%
O=C(Nc1ccncc1)c1cccc(S(=O)(=O)N2CCN(c3ccc(F)cc3)CC2)c1	u	-71*	-29%	3%	x
CC1c2cc3c(cc2CCN1C(=O)c1cccc(Cl)c1)OCCCO3 (stereo unspecified)	x	-33	x	0%	-9%
COc1ccc(/C=C/C(=O)NC(C)CCc2ccccc2)cc1OC (stereo unspecified)	x	-36	x	1%	2%
CCC1NC(=O)C(NC(=O)c2ncccc2O)C(C)OC(=O)C(c2ccccc2)NC(=O)C2CC(=O)CCN2C(=O)C(Cc2ccccc2)N(C)C(=O)C2CCCN2C1=O (stereo unspecified)	x	x	x	4%	x
O=C(NNc1c(Cl)cccc1Cl)c1sc2ccccc2c1Cl	i	x	-22%	x	x
COc1ccc(C(=O)Nc2ccc(-c3ccc(C)o3)cc2)cc1S(=O)(=O)N1CCOCC1	u	-96*	u	-6%	-1%
O=C(c1ccc2c(c1)N(Cc1ccccc1)C(=O)c1ccccc1S2=O)N1CCC(Cc2ccccc2)CC1 (stereo unspecified)	-24%	-76*	-17%	1%	x
Cc1ccc(OCCNC(=O)CNC(=O)Cc2cccc3ccccc23)cc1	-6%	x	-10%	x	x
CN1C(=O)[C@@H]2C[C@@]3([C@@]45C[C@H]6C(=O)N(C)[C@@H](Cc7ccccc7)C(=O)N6[C@@H]4Nc4ccccc45)c4ccccc4N[C@H]3N2C(=O)[C@@H]1Cc1ccccc1	u	-68*	-18%	2%	x
Cc1ccccc1C(=O)N1CCN(c2ccc(NC(=S)NC(=O)c3ccco3)cc2)CC1	x	-87*	x	-22%	-2%
CCCNCC1C(Oc2ccc(Cl)cc2Cl)C(=O)N1c1cccc(C)c1C (stereo unspecified)	u	-90*	u	-15%	2%
O=C(Nc1ccc(S(=O)(=O)N2CCCC2)cc1)C1CCCN1C(=O)c1cccs1 (stereo unspecified)	i	-101*	-3%	1%	3%
COC(=O)CSc1ccccc1C(=O)OC	-12%	24	-4%	3%	-3%
COc1ccc(CN2C(=O)C(NC(=O)c3ccccc3C)(C(F)(F)F)N=C2c2ccccc2)cc1 (stereo unspecified)	-4%	-103*	-2%	1%	x
Cc1ccc(C)c(SCC(=O)Nc2nnc(-c3ccccc3)o2)c1	-11%	13	-3%	-4%	4%
Cc1cc(C)cc(Nc2nc(-c3ccc(S(=O)(=O)N4CCCC4)cc3)cs2)c1	x	-77*	x	-4%	1%
CC1=C(c2ccc(Cl)cc2)S(=O)(=O)N=C1N1CCC(C(=O)NCCc2ccco2)CC1	-6%	-4	0%	4%	x
CCCC(=O)NC(c1ccc(OC)c(OC)c1)c1cc(Cl)c2cccnc2c1O (stereo unspecified)	13µM*	-99*	u	-11%	-1%
COc1nc2ccccc2nc1N1CCN(c2ccc(F)cc2)CC1	x	-38	x	12%	-1%
SMILES	Vaccinia mCherry	HCMV inh	VACV Venus inh	TbPYK inhibitor	LmPK inh
CN(C)C1=NC(=O)/C(=C/c2ccc(-c3ccc(S(N)(=O)=O)cc3)o2)S1	x	x	x	x	-8%
O=C(N/N=C/c1cc(Br)c(O)c(Br)c1O)c1cccnc1	x	5	x	-18%	3%
CC1(c2ccc(OCC#N)cc2)C=C(c2ccc(OCC#N)cc2)n2nc(C(F)(F)F)nc2N1 (stereo unspecified)	u	-69*	-26%	2%	0%
O=C(CN(c1cccc(Br)c1)S(=O)(=O)c1ccccc1)N/N=C/c1cc([N+](=O)[O-])ccc1O	-24%	-94*	-24%	-25%	x
Cc1ccc(NC(=O)c2noc3c2CC(C(C)(C)C)CC3)cc1 (stereo unspecified)	-13%	3	-12%	-6%	-9%
COc1ccc(S(=O)(=O)Nc2cc(Sc3ncn[nH]3)c(O)c3ccccc23)cc1	x	-78*	x	x	3.2µM*
COc1ccc(-c2nc(-c3ccccc3)c(-c3cc([N+](=O)[O-])ccc3C)[nH]2)cc1OC	u	-80*	u	-5%	5%
C[C@H]1CN([C@@H](C)CO)C(=O)CCCn2nncc2CO[C@H]1CN(C)C(=O)Oc1ccc2ccccc2c1	-11%	-12	-23%	-2%	x
O=C(Nc1ccc(NC(=O)c2ccco2)cc1)c1ccc2c(c1)OCCO2	-1%	-73*	-8%	8%	0%
COc1cccc(CN2CC(C(=O)NCc3ccc(C)c(F)c3)CCC2=O)c1 (stereo unspecified)	-22%	-4	-22%	0%	7%
COc1ccc(-n2cc(-c3ccc(C)cc3)[n+]3c2SCC3)cc1	i	-102*	-26%	-2%	-6%
CN(N)c1nc(C(F)(F)F)nc2ccccc12	-24%	u	-11%	1%	3%
Cc1ccnc(NC(c2ccccc2F)c2ccc3cccnc3c2O)c1 (stereo unspecified)	16µM*	-77*	u	17%	x
COc1ccc(CCN2CCC(CNC(=O)c3cnn(-c4ccc(C)cc4)c3C3CCN(C(=O)OC(C)(C)C)CC3)CC2)cc1	u	0	11µM*	2%[15.4 µM]	x
CCN1CCN(C(=O)CSc2cc(=O)n(C)c3ccccc23)CC1	i	84	9%	4%	0%
CN(Cc1ccccc1)C(=O)COC(=O)Cn1cnc2ccccc21	i	31	-8%	-3%	2%
Cc1cccc(N2CCN(C(=O)COc3ccc4c(c3)CCC4)CC2C)c1 (stereo unspecified)	x	-34	x	-2%	x
CCOC(=O)[C@H]1[C@H]2COc3cc(OC)ccc3[C@@H]2N2C(=O)CN(Cc3ccc(C)cc3)C(=O)[C@@]12C	i	-17	-7%	0%	x
CCCCn1c(SCC(=O)/C(C#N)=C(\C)N)nc2ccccc2c1=O	u	-73*	-23%	1%	0%
O=C(CNC(=O)c1ccccc1Br)N/N=C/c1ccco1	-13%	14	-3%	3%	-4%
COc1cccc(C2c3cc4c(cc3OC(NNC(N)=O)C2C)OCO4)c1O (stereo unspecified)	u	-73*	u	-6%	x
O=C(CCl)Nc1cccc(S(=O)(=O)NC2=NCCC2)c1	x	-100*	x	1%	-1%
CC(=O)c1ccc(NC(=O)c2ccc([N+](=O)[O-])o2)cc1	x	-105*	x	-1%	-10%
Cc1cc(C(=O)NC2CCCc3c2cnn3-c2ccc(C)c(C)c2)no1 (stereo unspecified)	x	-30	x	13%	3%
CCN(CC)CCNC(=O)CCc1c(C)nc2c(c(C)nn2-c2ccc(C)cc2)c1C	x	-93*	x	-4%	-1%

Source: PubChem BioAssay (National Center for Advancing Translational Sciences (NCATS))
